# Results from PubChem BioAssay (NCI).
# This is part of a sample that, as a whole, favours compounds with a hit. Of some 83,000 tested, about 20% had one in any assay.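 How to read the values: 0–100, growth inhibition (40 = 60% inhibited); 0, no net growth; -100 to 0, cell death (-40 = 40% of starting cells died; -100 = all dead).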 Values without a mark were called inactive. Active and inactive are the calls of the source. Rule for the calls: active = growth percent below 10; inactive = the rest.
# Test system: OVCAR-5 ovarian
# Assay: NCI-60 one-dose screen, 48 h (100 = growth as untreated, 0 = no growth, -100 = all killed)
# Conditions: 10 µM unless noted
row,SMILES,growth
1,Clc1ccc(-c2nnc(-c3ccco3)o2)cc1,82.4%
2,O=C1CSC(c2ccc(O)cc2)N1c1nnc(Cn2cnnc2)o1 (stereo not drawn),96.1%
3,NC(N)=N/N=C/c1ccc(Br)cc1,73.5%
4,N#Cc1c(N)nc2c(nnn2-c2cccc(Br)c2)c1N,108%
5,O=C1Nc2ccccc2SC1c1ccccc1Cl (stereo not drawn),98.1%
6,CCOC(=O)c1sc2ccc(NCc3nc[nH]c3C)cc2c1NC(=O)c1cc(OC)c(OC)c(OC)c1,96.7%
7,CCCc1cc(=O)oc2c3c(c4c(c12)OC(C)(C)C=C4)O[C@@H](C)[C@H](C)C3=O,-19.4% (active)
8,CN(C)c1ccc2cc(-c3ccccc3F)c(N)nc2c1,68.7%
9,CCN(CC)CCCNC(=O)c1ccc(N)cc1O,98.9%
10,Cc1cn(C2CCCCC2)c(=O)[nH]c1=O,94.9%
11,CCCCOC(=O)c1ccc(NC(=O)C(C)N2CCOCC2)cc1 (stereo not drawn),112%
12,CSc1ccc(Cl)c(C(=O)Nc2sccc2C(N)=O)c1,98.2%
13,CC(=O)Nc1cccc(C2=CC(c3ccc(C)cc3)n3ncnc3N2)c1 (stereo not drawn),95.2%
14,O=C(O)CC1Sc2ccccc2NC1=O (stereo not drawn),83.9%
15,Cc1cccc(-c2cc(O)c(C(=O)N3CCOCC3)s2)c1,92.1%
16,CCC(=O)OC1=C(C)SC2=NC(c3ccc(Cl)c(Cl)c3)=CC(c3cc(OC)c(OC)c(OC)c3)N21 (stereo not drawn),102%
17,COc1ccc(NC(=O)C(=O)c2c[nH]c3ccc(F)cc23)cc1,106%
18,COc1ccc(/C(C)=C(\c2ccc(Cl)cc2)c2ccc(OCCN3CCCCCC3)cc2)cc1F,58.9%
19,CC/C=C/[C@@H]1C=C[C@@H]2CCC[C@H]2[C@@H]1CC[C@H](O)[C@H](C)N,-29% (active)
20,O=C1CSC(c2ccccc2Cl)N1c1nnc(Cn2cnnc2)o1 (stereo not drawn),63%
21,C=C(C=O)[C@@H]1CC=C(C=O)CC1,-54.5% (active)
22,CC(c1ccc(-n2cccn2)cc1)c1cnc(N2CCc3ccc(C(N)=O)cc3C2)s1 (stereo not drawn),92.8%
23,CNC=O,87.7%
24,Cc1ccccc1NC(=O)CN(C)C,95.8%
25,O=C(CC1Sc2ccccc2NC1=O)NNc1ccc(F)cc1 (stereo not drawn),76.3%

# Test system: OVCAR-4 ovarian
# Assay: as above
# Conditions: 10 µM unless noted
row,SMILES,growth
1,Clc1ccc(-c2nnc(-c3ccco3)o2)cc1,95.4%
2,CC1(C)N=C(N)N=C(N)N1c1ccc(Cl)c(Cl)c1,54.5%
3,O=C1CSC(c2ccc(O)cc2)N1c1nnc(Cn2cnnc2)o1 (stereo not drawn),88.6%
4,Nc1ccc2c(S(=O)(=O)O)ccc(S(=O)(=O)O)c2c1,99.9%
5,NC(N)=N/N=C/c1ccc(Br)cc1,51.8%
6,N#Cc1c(N)nc2c(nnn2-c2cccc(Br)c2)c1N,107%
7,C=C(C=O)C1CCC2(C(=O)O)CCC3(C)C(CCC4C5(C)CCC(O)C(C)(C)C5CCC43C)C12 (stereo not drawn),34.2%
8,O=C1Nc2ccccc2SC1c1ccccc1Cl (stereo not drawn),80.4%
9,CCOC(=O)c1sc2ccc(NCc3nc[nH]c3C)cc2c1NC(=O)c1cc(OC)c(OC)c(OC)c1,74%
10,COc1cc(/C=C/C(=O)c2cccc(-n3cc(-c4ccc(Cl)cc4)[nH]c3=O)c2)cc(OC)c1OC,76.9%
11,CCCc1cc(=O)oc2c3c(c4c(c12)OC(C)(C)C=C4)O[C@@H](C)[C@H](C)C3=O,67.8%
12,Cc1cc(Cc2cc(C)cc(C(C)(C)C)c2O)c(O)c(C(C)(C)C)c1,48.5%
13,CN(C)c1ccc2cc(-c3ccccc3F)c(N)nc2c1,32.8%
14,CCN(CC)CCCNC(=O)c1ccc(N)cc1O,118%
15,Cc1cn(C2CCCCC2)c(=O)[nH]c1=O,90.8%
16,Cc1c2c(cn1Cc1ccccc1)CCc1cn(C)nc1-2,55.4%
17,COc1cc(C(=O)/C=C/c2c(C(F)(F)F)nc3ccccn23)cc(OC)c1OC,8.45% (active)
18,CCCCOC(=O)c1ccc(NC(=O)C(C)N2CCOCC2)cc1 (stereo not drawn),124%
19,Cc1c2c(cn1Cc1ccccc1)CCc1cn[nH]c1-2,81.3%

row,SMILES,growth
1,CSc1ccc(Cl)c(C(=O)Nc2sccc2C(N)=O)c1,83.5%
2,CC(=O)Nc1cccc(C2=CC(c3ccc(C)cc3)n3ncnc3N2)c1 (stereo not drawn),103%
3,O=C(O)CC1Sc2ccccc2NC1=O (stereo not drawn),128%
4,COc1ccc(-c2nc3ccccn3c2/C=C/C(=O)c2cc(OC)c(OC)c(OC)c2)cc1,56.5%
5,Cc1cccc(-c2cc(O)c(C(=O)N3CCOCC3)s2)c1,77.3%
6,CCC(=O)OC1=C(C)SC2=NC(c3ccc(Cl)c(Cl)c3)=CC(c3cc(OC)c(OC)c(OC)c3)N21 (stereo not drawn),98.1%
7,COc1ccc(NC(=O)C(=O)c2c[nH]c3ccc(F)cc23)cc1,102%
8,COc1ccc(/C(C)=C(\c2ccc(Cl)cc2)c2ccc(OCCN3CCCCCC3)cc2)cc1F,36%
9,CC/C=C/[C@@H]1C=C[C@@H]2CCC[C@H]2[C@@H]1CC[C@H](O)[C@H](C)N,32.8%
10,O=C1CSC(c2ccccc2Cl)N1c1nnc(Cn2cnnc2)o1 (stereo not drawn),68.6%
11,COc1ccc(-c2nc3ncccn3c2/C=C/C(=O)c2cc(OC)c(OC)c(OC)c2)cc1,7.94% (active)
12,C=C(C=O)[C@@H]1CC=C(C=O)CC1,10.5%
13,CC(c1ccc(-n2cccn2)cc1)c1cnc(N2CCc3ccc(C(N)=O)cc3C2)s1 (stereo not drawn),42%
14,COc1cc(C(=O)/C=C/c2c(-c3ccc(F)cc3)nc3ncccn23)cc(OC)c1OC,46.5%
15,CNC=O,115%
16,CCOC(=O)c1c2c(c(C)n1C)-c1nn(Cc3ccc(OC)cc3)cc1CC2,71.2%
17,Cc1ccccc1NC(=O)CN(C)C,118%
18,COc1cc(/C=C/C(=O)c2cccc(-n3cc(-c4ccccc4)[nH]c3=O)c2)cc(OC)c1OC,-7.54% (active)
19,O=C(CC1Sc2ccccc2NC1=O)NNc1ccc(F)cc1 (stereo not drawn),72%
